Experimental data: PubChem BioAssay (EPA / NIEHS)
Inconclusive results are not listed. Active and inactive are the calls of the source. How the source made its calls: active means hit-call score of the fitted dose curve at least 0.9, where 1 is the maximum; inconclusive means response in the unintended direction; inactive means score below 0.9.

Tests used:
[1] = TOX21_p53_BLA_p2_viability: Viability Assessment in the Tox21 HCT-116 p53 Agonism Beta-lactamase Assay, Phase 2 (AID 2283591);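 further: compound exposure lasted 16 h at 37 °C; actives lower the ATP signal meaning cytotoxicity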
Procedure, shortened: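 HCT-116 p53-bla cells (4000/well) rested 5 h at 37C, then received compounds in DMSO (217-fold dilution) for 16 h at 37C, 5% CO2. After the CCF4 read, CellTiter-Glo was added; ATP luminescence was read after 30 min at room temperature.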

[2] = target: Cellular tumor antigen p53 (Homo sapiens) (UniProt P04637); assay: TOX21_p53_BLA_p2_ratio: Tox21 HCT-116 p53 Agonism Beta-lactamase Assay, Ratio, Phase 2 (AID 2283592)
Chain of Cellular tumor antigen p53 (Homo sapiens) (P04637 whole entry, looked up): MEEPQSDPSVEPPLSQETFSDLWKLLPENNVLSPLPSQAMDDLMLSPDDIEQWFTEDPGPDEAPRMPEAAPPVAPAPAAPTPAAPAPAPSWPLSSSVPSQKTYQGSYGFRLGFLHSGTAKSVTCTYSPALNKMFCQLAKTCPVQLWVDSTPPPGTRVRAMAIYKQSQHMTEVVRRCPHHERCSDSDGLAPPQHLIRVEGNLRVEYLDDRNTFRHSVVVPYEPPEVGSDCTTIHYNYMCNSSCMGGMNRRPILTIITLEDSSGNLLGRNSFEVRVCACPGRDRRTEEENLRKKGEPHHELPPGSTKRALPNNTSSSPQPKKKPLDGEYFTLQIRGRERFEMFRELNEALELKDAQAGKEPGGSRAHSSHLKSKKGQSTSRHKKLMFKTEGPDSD
Procedure, shortened: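 Gain-of-signal p53 agonism was scored from the beta-lactamase FRET ratio (460/530 nm, 405 nm excitation) in HCT116 cells treated 16 h at 37C, 5% CO2, with DMSO serving as negative control and baseline.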

[3] = TOX21_p53_BLA_p3_viability: Viability Assessment in the Tox21 HCT-116 p53 Agonism Beta-lactamase Assay, Phase 3 (AID 2283593);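 further: cells exposed to compound for 16 h before reading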
Procedure, shortened: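 HCT-116 cells (4000/well) rested 5 h at 37C, then got DMSO compounds by pin tool (217-fold dilution) for 16 h at 37C, 5% CO2. After the bla read, CellTiter-Glo was added and luminescence read at 30 min, room temperature.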

[4] = target: Cellular tumor antigen p53 (Homo sapiens) (UniProt P04637); assay: TOX21_p53_BLA_p3_ratio: Tox21 HCT-116 p53 Agonism Beta-lactamase Assay, Ratio, Phase 3 (AID 2283596)
Procedure, shortened: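 HCT116 p53-bla cells (4000/well) given compound in DMSO (217-fold dilution) after 5 h, incubated 16 h at 37C. CCF4-AM substrate 2 h at room temperature; 460/530 nm emission ratio, gain fitted against DMSO.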

[5] = TOX21_p53_BLA_p4_viability: Viability Assessment in the Tox21 HCT-116 p53 Agonism Beta-lactamase Assay, Phase 4 (AID 2283597);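 further: hits lower the luminescence signal meaning cytotoxicity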
Procedure, shortened: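 Following a 16 h exposure at 37C, the treated HCT116 wells were first read for the FRET ratio. They were then lysed with CellTiter-Glo, and ATP luminescence was recorded after 30 min at room temperature.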

[6] = target: Cellular tumor antigen p53 (Homo sapiens) (UniProt P04637); assay: TOX21_p53_BLA_p5_ratio: Tox21 HCT-116 p53 Agonism Beta-lactamase Assay, Ratio, Phase 5 (AID 2283599)
Procedure, shortened: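 HCT-116 cells carrying a p53-inducible beta-lactamase reporter were seeded at 4000 cells/well and dosed after 5 h with compound in DMSO (217-fold dilution). After 16 h at 37C, CCF4-AM substrate was added for 2 h, and the 460/530 nm emission ratio was scored as gain-of-signal versus DMSO.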

[7] = TOX21_p53_BLA_p5_viability: Viability Assessment in the Tox21 HCT-116 p53 Agonism Beta-lactamase Assay, Phase 5 (AID 2283600)
Procedure, shortened: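 After the 460/530 nm beta-lactamase measurement, the wells received an ATP-detection luciferase reagent; signal was read 30 min later at RT. Compound treatment lasted 16 h on cells pre-incubated 5 h post-seeding.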

[8] = target: Cellular tumor antigen p53 (Homo sapiens) (UniProt P04637); assay: TOX21_p53_BLA_p4_ratio: Tox21 HCT-116 p53 Agonism Beta-lactamase Assay, Ratio, Phase 4 (AID 2283601)
Procedure, shortened: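 HCT116 cells carrying an inducible beta-lactamase reporter were plated at 4000 cells/well, rested 5 h, then exposed to compounds in DMSO (217-fold dilution) for 16 h at 37C. CCF4-AM substrate was loaded 2 h at room temperature; 460/530 nm emission ratio scored gain-of-signal versus DMSO.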

Measured: AC50

CC[C@@H](C(=O)[C@@H](C)[C@@H](O)[C@H](C)CCc1ccc(C)c(O)c1C(=O)O)[C@H]1O[C@](CC)([C@H]2CC[C@](O)(CC)[C@H](C)O2)C[C@@H]1C
active: [1] 23 µM | [2] 17.2 µM | [3] 23 µM | [4] 30.3 µM | [5] 31.1 µM | [6] 36.2 µM | [7] 31.4 µM | [8] 14.6 µM

OC1(c2ccc(Cl)c(C(F)(F)F)c2)CCN(CCCC(c2ccc(F)cc2)c2ccc(F)cc2)CC1
active: [1] 12.8 µM | [2] 19.6 µM | [3] 30.7 µM | [4] 40.1 µM | [5] 20 µM | [6] 43.2 µM | [7] 37.6 µM | [8] 34.1 µM

CC(C)c1ccc2sc3ccccc3c(=O)c2c1
active: [5] 72.8 µM
inactive: all other assays above

c1ccc(C(O[C@H]2CCCN(CCc3ccc4c(c3)OCO4)C2)c2ccccc2)cc1
inactive: all assays above

CNC[C@H](O)c1ccc(O)c(O)c1
inactive: all assays above

CCc1c2c(nc3ccc(OC(=O)N4CCC(N5CCCCC5)CC4)cc13)-c1cc3c(c(=O)n1C2)COC(=O)[C@]3(O)CC
active: [2] 5.56 µM | [4] 5.37 µM | [6] 7.41 µM | [8] 11.3 µM
inactive: all other assays above

CCCCCCCCCCCCCCCCCC(=O)OC[C@@H](O)[C@H]1OC[C@H](O)[C@H]1O
inactive: all assays above

CC1=C(/C=C/C(C)=C/C=C/C(C)=C/C=O)C(C)(C)CCC1
active: [1] 28.7 µM | [3] 36.6 µM | [4] 66.6 µM | [5] 67 µM | [6] 49.1 µM | [7] 34.9 µM | [8] 85.6 µM
inactive: [2]

CC1=C2[C@H](/C=C(\C)C(=O)O)CC[C@@H](C)[C@H]2CC1
inactive: all assays above

CCCCCCOc1ccc(C(=N)N(CCCC)CCCC)c2ccccc12
active: [1] 23 µM | [2] 32.7 µM | [3] 23 µM | [4] 36.4 µM | [5] 10.1 µM | [6] 29.5 µM | [7] 23 µM | [8] 19.9 µM
